Compound activity (PubChem BioAssay)
TDP1 cell noCPT: qHTS for Inhibitors of human tyrosyl-DNA phosphodiesterase 1 (TDP1): qHTS in cells in absence of CPT; DT40 Tdp1-/- hTDP1 cells, no CPT, ATP luminescence, 48 h; 420,000 compounds, 15% hits; Potency, µM (highest dose often 46.2 µM), hits mostly inhibitors; also: nearly all actives have a fitted effect of over 55% in size
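Chicken DT40 Tdp1-/- cells complemented with human TDP1, screened without camptothecin (DMSO vehicle only), 400 cells/well. Compounds pin-transferred, cells incubated at 37 °C for at least 48 hr. Growth read as ATP-dependent luminescence (CellTiter-Glo, 30 min at RT).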
TDP1 cell CPT: DT40-hTDP1 cell growth loss with CPT; chicken DT40 Tdp1-/-;hTDP1 cells + 20 nM CPT, ATP luminescence, 48 h; Potency, µM (doses to about 46.2 µM), most hits filed as inhibitors; 420,000 compounds, 12% hits; also: nearly all actives have a fitted effect of over 55% in size
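Chicken DT40 Tdp1-/- cells complemented with human TDP1, 400 cells/well, exposed to compounds plus 20 nM camptothecin for at least 48 h at 37 C; viability read as ATP content by CellTiter-Glo luminescence.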
TDP1 inh: inhibitors of human tyrosyl-DNA phosphodiesterase TDP1; Potency, µM (doses to about 130 µM), actives largely listed as inhibitors; AID 485290; recombinant TDP1, AlphaScreen DNA substrate cleavage; 350,000 compounds, 0.28% hits; also: nearly all actives have a fitted effect of over 40% in size
Target sequence (Q9NUW8 whole entry, looked up): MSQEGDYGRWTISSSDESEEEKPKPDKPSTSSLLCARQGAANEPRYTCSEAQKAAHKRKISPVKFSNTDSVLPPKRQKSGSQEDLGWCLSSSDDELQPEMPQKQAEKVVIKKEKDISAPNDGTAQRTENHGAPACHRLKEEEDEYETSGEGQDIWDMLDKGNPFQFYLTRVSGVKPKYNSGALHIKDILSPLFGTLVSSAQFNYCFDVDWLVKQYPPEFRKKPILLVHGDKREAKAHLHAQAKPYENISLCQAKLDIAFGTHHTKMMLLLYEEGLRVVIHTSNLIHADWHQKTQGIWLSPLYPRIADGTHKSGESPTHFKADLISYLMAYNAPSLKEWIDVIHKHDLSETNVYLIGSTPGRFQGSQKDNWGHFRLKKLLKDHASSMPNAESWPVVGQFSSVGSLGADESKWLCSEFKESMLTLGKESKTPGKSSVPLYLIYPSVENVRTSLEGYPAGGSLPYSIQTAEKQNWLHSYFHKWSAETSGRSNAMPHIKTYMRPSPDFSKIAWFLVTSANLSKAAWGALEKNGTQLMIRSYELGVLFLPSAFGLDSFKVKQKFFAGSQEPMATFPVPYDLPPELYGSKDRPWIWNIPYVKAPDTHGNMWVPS
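Recombinant human Tdp1 (E. coli-expressed, 1 nM final) preincubated with compounds 15 min at room temperature, then 5'-biotin/3'-phosphotyrosine-FITC DNA substrate (15 nM final) added for 5 min. AlphaScreen beads (10 ug/ml final) added 10 min; cleavage lowers signal.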
ELG1 DNA repair: blocks ELG1-dependent DNA repair in HEK293T cells; 330,000 compounds, 2.3% hits; HEK293T ELG1-luciferase reporter, luminescence, 16 h; DNA damage induced by 5-fluorouridine; Potency, µM (top dose mostly 46.1 µM), most hits filed as inhibitors; also: nearly all actives have a fitted effect of over 55% in size
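Reporter activity after DNA damage by 5-fluorouridine is monitored. Compound-treated cells incubate 16 hr at 37 °C, then ONE-Glo is added for 30 min before luminescence reading.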
IL1B secr inh: blocks inflammasome-driven IL-1 beta release; 360,000 compounds, 4.7% hits; THP-1 LPS/ATP IL-1B secretion, AlphaLISA, 16 h; active compounds read low; activity change, % at 57.5 µM; in the data active = activity change below about -50%; inconclusive = mostly about -30% to -49%
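THP-1 cells pretreated 1 hr with compounds (up to 57.5 uM final), then stimulated with LPS (250 ng/mL final) plus ATP (1.25 mM final); secreted IL-1B measured by AlphaLISA after 16 hr, decreased signal indicating inhibition.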
Giardia kill: kills Giardia lamblia; Giardia lamblia trophozoite viability; activity change, % at 7.66 µM, hits read low; 340,000 compounds, 0.15% hits; AID 540267; in the data active = activity change below about -80%; inconclusive = between about -30% and that limit;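 also: parasites exposed to compound for two days anaerobically before the ATP read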
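ATP-content bioluminescence gauges trophozoite survival. Cells (100/well) receive compound and incubate anaerobically for 48 hrs at 37 deg C; detection reagent follows for 15-30 min at room temperature.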
A number is an active result; [ ] = remark or other dose. In the library only some 19% were active in any assay of this set; here they are far more common. Unless noted, calls follow the shape of the dose curve; as a rule, active = well fitted curve in the direction sought with a large enough effect; inconclusive = small, poorly fitted or top-dose-only effect, or another doubt; inactive = no such curve, though single readings can be large; an effect the other way counts as inactive or inconclusive.

Results for COc1ccc(-n2c(=O)c3sc4ccccc4c3n(CC(=O)NC3CCCCC3)c2=O)cc1 ?
TDP1 cell noCPT: inactive; TDP1 cell CPT: inactive; TDP1 inh: inactive

What do the screens show for `COc1ccc(NS(=O)(=O)c2c(F)cccc2F)cc1S(=O)(=O)N1CCOCC1`?
TDP1 cell noCPT: inactive; TDP1 cell CPT: inactive; TDP1 inh: inactive; ELG1 DNA repair: inactive; IL1B secr inh: inactive; Giardia kill: inactive

How did COc1ccc(CCNC(=O)CCc2c(C)nc3cc(-c4ccccc4)nn3c2C)cc1OC do in these assays?
TDP1 cell noCPT: 26µM; TDP1 cell CPT: 16µM; TDP1 inh: inactive

How did O=C(Nc1cccc(Cl)c1)c1cc(-c2ccc3c(c2)OCCO3)on1 do in these assays?
TDP1 cell noCPT: 12µM; TDP1 cell CPT: inconclusive

What do the screens show for `O=C(NCCc1csc2nc(-c3ccccc3F)nn12)c1ccco1`?
TDP1 cell noCPT: inactive; TDP1 cell CPT: inactive; TDP1 inh: inactive

How did CCOC(=O)c1cnc(-n2nc(C)cc2C)nc1Nc1cccc(C(=O)O)c1 do in these assays?
TDP1 cell noCPT: inactive; TDP1 cell CPT: inactive; TDP1 inh: inactive; ELG1 DNA repair: inconclusive; IL1B secr inh: inactive; Giardia kill: inactive

What do the screens show for `O=C(NCCn1cc(SCc2ccccc2)c2ccccc21)c1ccccc1F`?
TDP1 cell noCPT: inconclusive; TDP1 cell CPT: 21µM; TDP1 inh: inactive; ELG1 DNA repair: 13µM; IL1B secr inh: inactive; Giardia kill: inactive

What do the screens show for `Cc1ccc(S(=O)(=O)N2[C@@H](CO)CO[C@H]2CC(=O)c2ccccc2)cc1`?
TDP1 cell noCPT: inactive; TDP1 cell CPT: inactive; IL1B secr inh: inactive

How did Cc1ccc(-c2nc(CSc3nnc(C)n4c3cc3occc34)c(C)o2)cc1 do in these assays?
TDP1 cell noCPT: inconclusive; TDP1 cell CPT: inactive; TDP1 inh: inactive

What do the screens show for `CC(=O)OCON[N+]([O-])=NC1CCCCC1`?
TDP1 inh: inactive; Giardia kill: inactive

What do the screens show for `O=Nc1c(O)n(Cc2ccc(Cl)c(Cl)c2)c2ccccc12`?
TDP1 cell noCPT: inconclusive; TDP1 cell CPT: inconclusive; TDP1 inh: inactive; ELG1 DNA repair: inactive; IL1B secr inh: -59; Giardia kill: inactive

Results for Cc1ccc(CNC(=O)CN2C(=O)C3CCCCN3c3ccc(C(=O)N(C)C)cc32)cc1 (stereo not given) ?
TDP1 cell noCPT: inactive; TDP1 cell CPT: inactive; TDP1 inh: inactive

Results for CCCN1CCC(NC(=O)c2cccc(Oc3ccccc3)c2)CC1 ?
TDP1 cell noCPT: 23µM; TDP1 cell CPT: inconclusive; TDP1 inh: inactive; ELG1 DNA repair: inconclusive; IL1B secr inh: inactive; Giardia kill: inactive

Results for Fc1cc(F)nc(NCc2ccccc2)n1 ?
TDP1 cell noCPT: inactive; TDP1 cell CPT: inactive; ELG1 DNA repair: inactive; IL1B secr inh: inactive; Giardia kill: inactive

How did CCc1cccc(NC(=O)Cn2c(=O)n(-c3ccccc3C)c(=O)c3c2c2cc(C)ccc2n3C)c1 do in these assays?
TDP1 cell noCPT: inconclusive; TDP1 cell CPT: inconclusive; TDP1 inh: inactive

How did CCc1ccc(-n2nc3ccc(NC(=O)COc4ccc(OC)cc4)cc3n2)cc1 do in these assays?
TDP1 cell noCPT: inactive; TDP1 cell CPT: inactive

How did COc1ccc(-c2csc(C(NC(C)=O)c3ccc(F)c(F)c3)n2)cn1 (stereo not given) do in these assays?
TDP1 cell noCPT: inconclusive; TDP1 cell CPT: 23.1µM; IL1B secr inh: inactive

Results for CC(=O)c1cc(C#N)c(SCc2ccc([N+](=O)[O-])cc2)nc1C ?
TDP1 cell noCPT: inactive; TDP1 cell CPT: inactive; TDP1 inh: inactive; ELG1 DNA repair: inactive; IL1B secr inh: inactive; Giardia kill: inactive

Results for COc1cccc(NC(=O)C2CCC(CNS(=O)(=O)c3cccs3)CC2)c1 (stereo not given) ?
TDP1 cell noCPT: inconclusive; TDP1 cell CPT: inactive; TDP1 inh: inactive; ELG1 DNA repair: inactive; IL1B secr inh: inactive; Giardia kill: inactive

Results for CCCCOc1ccc(C(=O)Nc2ccc3c(c2)OCO3)cc1 ?
TDP1 cell noCPT: inactive; TDP1 cell CPT: inactive; TDP1 inh: inactive; ELG1 DNA repair: inconclusive; IL1B secr inh: inactive; Giardia kill: inactive

What do the screens show for `COc1ccc(N2CCN(CCCNC(=O)c3ccc4nc(N5CCCCC5)sc4c3)CC2)cc1`?
TDP1 cell noCPT: inconclusive; TDP1 cell CPT: 16.4µM; TDP1 inh: inactive

What do the screens show for `CCN(CC)S(=O)(=O)c1ccc(/C=C/C(=O)OCC(=O)N(C)C)cc1`?
TDP1 cell noCPT: inactive; TDP1 cell CPT: inactive; TDP1 inh: inactive; ELG1 DNA repair: inactive; IL1B secr inh: inactive; Giardia kill: inactive

Results for CCN(CC)S(=O)(=O)c1ccc(NC(=O)C2CCCN(C(=O)c3ccc(Cl)cc3)C2)cc1 (stereo not given) ?
TDP1 cell noCPT: 23.1µM; TDP1 cell CPT: 16.4µM; TDP1 inh: inactive; ELG1 DNA repair: 18.4µM; IL1B secr inh: inactive; Giardia kill: inactive

How did N#Cc1c(C(F)(F)F)cc(-c2cccs2)nc1SCc1cccnc1 do in these assays?
TDP1 cell noCPT: inconclusive; TDP1 cell CPT: inconclusive; TDP1 inh: inactive; ELG1 DNA repair: inconclusive; IL1B secr inh: inactive; Giardia kill: inactive

What do the screens show for `Cc1c(C(=O)N(C)c2ccc(Cl)cc2)cnn1-c1ccccc1`?
TDP1 cell noCPT: 4.6µM; TDP1 cell CPT: inconclusive; ELG1 DNA repair: inconclusive; IL1B secr inh: inactive; Giardia kill: inactive

Results for Cc1ccc(Sc2c(C)nn(C(=O)COc3ccccc3)c2C)cc1 ?
TDP1 cell noCPT: inactive; TDP1 cell CPT: inactive

How did Cc1ccc(/C=C/c2onc(C)c2S(=O)(=O)N2CCC(C(=O)Nc3ccc(OC(F)(F)F)cc3)CC2)cc1 do in these assays?
TDP1 cell noCPT: 13µM; TDP1 cell CPT: 12µM; TDP1 inh: inactive

Results for CCNc1ccc(C(=O)OCC)cc1NC(=O)c1cccc(N(C)C)c1 ?
TDP1 cell noCPT: 2.6µM; TDP1 cell CPT: 3.3µM; TDP1 inh: inactive; ELG1 DNA repair: inconclusive; IL1B secr inh: inactive; Giardia kill: inactive

Results for COc1ccc2nc(C3CCCCC3)c3c(c2c1)CCC3 ?
TDP1 cell noCPT: inconclusive; TDP1 cell CPT: inconclusive; IL1B secr inh: inactive; Giardia kill: inactive
